From PubChem BioAssay
AMA1-RON2 inh – AMA1-RON2 (P. falciparum) interaction inhibition; AlphaScreen AMA1-biotinylated RON2 peptide binding; Potency, µM (top dose mostly 58.2 µM), inactives show at the top dose activity change, negative = inhibition, actives largely listed as inhibitors; 0.2% of 360,000 active;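 also: potency is read from the fitted curve at half-maximal effect; 0% = vehicle wells and -100% = peptide control; nearly all actives have a fitted effect of over 45% in size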
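AMA1 (3D7) with his tag at 25 nM final met compounds first, then biotinylated RON2 peptide at 25 nM; detection used donor plus acceptor beads, 10 µg/mL apiece, read by AlphaScreen after 30 min at room temperature.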
Pf growth 96h – inhibits malaria parasite growth, 96 h | 6.9% of 320,000 active | AID 504834 | Potency, µM (doses to about 28.7 µM), for the others: at the highest dose activity change, negative = inhibition, usual class: inhibitors | P. falciparum luciferase reporter growth, 96 h; also: potency is read from the fitted curve at half-maximal effect; % is scaled to controls: 0 for no effect and ±100 for the full control effect
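P. falciparum expressing integrated firefly luciferase, in erythrocytes at 2% hematocrit, 0.05% parasitemia, incubated with compounds 96 h at 37 C, 5% CO2. Growth inhibition read as loss of luminescence; two-generation exposure targets delayed-death apicoplast inhibitors.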
Shiga inhibitor – inhibitors of Shiga toxin in Vero cells. Vero cells, Shiga toxin protein synthesis inhibition reporter. inhibition, % at 38.7 µM. 9.2% of 290,000 active; in the data active = inhibition mostly above about 28%, no sharp cut-off; inactive = mostly below about 43%; also: 0% is about no effect
Cycloheximide cs – counter-screen hit for Shiga toxin inhibitors, cycloheximide; cell reporter, cycloheximide protein synthesis inhibition counterscreen; max response, %; 12% of 300,000 active; in the data active = max response mostly above about 13%, no sharp cut-off; inactive = mostly below about 14%; also: read at 38.3 µM for the half of the compounds with a filed dose; 0% is about no effect
Pf growth 48h – inhibits P. falciparum growth in the first generation, 48 h; P. falciparum luciferase growth in erythrocytes, 48 h; Potency, µM (titrated, usually from 28.7 µM), without a hit: at the highest dose activity change, negative = inhibition, actives largely listed as inhibitors; 5.9% of 310,000 active; AID 504832; also: potency is read from the fitted curve at half-maximal effect; % is scaled to controls: 0 for no effect and ±100 for the full control effect
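Growth was read as firefly luciferase luminescence after a 48 h, 37 C, 5% CO2 exposure of compounds to reporter-bearing P. falciparum cultures (0.1% parasitemia, 2% hematocrit final) in Albumax-supplemented RPMI 1640.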
HCV inh – blocks hepatitis C virus; Huh7.5.1 HCVcc-Cre infection, luciferase reporter, 44 h; Potency, µM (series often up to 41.8 µM), for the others: at the highest dose activity change, negative = inhibition, hits mostly inhibitors; 3.4% of 340,000 active; AID 651820; also: potency is read from the fitted curve at half-maximal effect; % is scaled to controls: 0 for no effect and ±100 for the full control effect
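Luciferase read-out (15 sec integration) after a 15 min room-temperature substrate step quantifies HCVcc-Cre infection. Cells, 1,000 per well, had compound added 4 h post-plating, then virus at ~0.5 moi, and were cultured 44 h.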
Active calls of the source: *; ? = inconclusive; . = no result shown; [ ] = remark or other dose. An excerpt weighted towards active compounds, which were near 21% of everything screened. Unless noted, calls follow the shape of the dose curve; as a rule, active = well fitted curve in the direction sought with a large enough effect; inconclusive = small, poorly fitted or top-dose-only effect, or another doubt; inactive = no such curve, though single readings can be large; an effect the other way counts as inactive or inconclusive.

SMILES | AMA1-RON2 inh | Pf growth 96h | Shiga inhibitor | Cycloheximide cs | Pf growth 48h | HCV inh
O=C(CSc1nnc(-c2ccccc2)n1-c1ccccc1)c1cccs1 | -2% | 37% | 28 | 18 | -13% | -1%
CCc1nc2ccc(C(=O)N(CC)CCN(C)C)cn2c1N(CC)CCOC | 5% | . | . | . | . | .
O=C(CSc1nc2ccccc2n1Cc1ccc(Cl)cc1)N/N=C/c1ccccc1C(=O)O | -13% | 34% | -8 | -4 | -18% | 13%
O=C1C=C(NCc2ccccc2)c2ccccc2C1=O | -6% | -5% | 81* | 56* | ? | ?
O=C(NCCc1ccccc1F)C1CCCN(c2nc3ccccc3s2)C1 (stereo not drawn) | 3% | -21% | -1 | -1 | -9% | -24%
O=C(CCSc1ccccc1)NCCSCc1ccccc1 | 19%[2.32 µM] | -12% | -2 | 7 | 32% | 13%
N#CCCSc1nc(N2CCOCC2)c2c(c1C#N)CCCC2 | 2% | -7%[5.75 µM] | -20 | -1 | 2% | ?
O=C1N=C(N2CCCCC2)SC1=C1CCCC1 | -1% | -2% | 45* | 26* | . | -5%
O=C(O)c1cccc2c3c([nH]c12)CCCC3 | -2% | ? | -6 | -3 | -6% | 0%
CCC(=O)Nc1cccc(-c2cn3ccccc3n2)c1 | -3%[11.6 µM] | 12µM* | 45* | 18* | 146% | -24%
CCN(CC)c1ccc2c(c1)CCCN2 | . | 10µM* | -2 | 1 | 10µM* | 11µM*
Cc1cccc(COc2ccc(/C=N/NC(=O)c3nnn(-c4nonc4N)c3CN3CCCCC3)cc2)c1 | -1% | 20% | 39 | 12 | 12% | 11%
COc1cc(/C=N/NC(=O)c2cccc(C(=O)N/N=C/c3ccc(O)c(OC)c3)n2)ccc1O | 31% | -2% | 19 | 10 | -5% | 11%
O=C(NCCc1ccc(F)cc1)C1CCCCC1 | -18% | 101% | 42 | 24* | 41% | -4%
O=C(Nc1ccc(Cl)c(C(F)(F)F)c1)C1Cc2c(-c3ccccc3)ccnc2O1 (stereo not drawn) | -6% | . | . | . | . | .
Cn1c(SCC(=O)OC2CCCCC2)nnc1-c1ccco1 | 1% | ? | 16 | 16* | -8% | 4%
CC(=O)Nc1ccc(NC(=O)COc2cccc3ccccc23)cc1 | 2% | . | . | . | . | .
Cc1ncc([N+](=O)[O-])n1CC(=O)N/N=C/c1ccccc1F | -13% | 1% | -2 | 2 | 8% | 19%
O=C1c2ccccc2C(c2nnnn2Cc2ccccc2)N1Cc1cccc(F)c1 (stereo not drawn) | 6% | . | . | . | . | .
CCc1nnc(NC(=O)c2sc3nc4c(cc3c2N)CCCCC4)s1 | 28% | ? | 46* | 42* | 57% | -2%
Cc1cccc(C)c1C(O)c1ncc(-c2ccc(F)cc2)[nH]1 (stereo not drawn) | -10% | . | . | . | . | .
Cn1c(C2CCCCC2)nc2ccccc21 | -1% | ? | 47 | 16* | -13% | -2%
CC(C)(C)CC(C)(C)c1ccc(O)c(Cc2ccc(Cl)cc2Cl)c1 | 2% | 3µM* | . | . | 1.9µM* | -19%
Cc1ccc(CNC(=O)CCS(=O)(=O)c2ccc3c(c2)CC(C)N3C(=O)C2CC2)cc1 (stereo not drawn) | -3% | 3% | -13 | -2 | 6% | -21%
COc1cc(/C=N\NC(=O)c2ccc(-c3ccccc3)cc2)ccc1OCC(N)=O | -5% | -6% | 1 | -2 | -7% | ?
SMILES | AMA1-RON2 inh | Pf growth 96h | Shiga inhibitor | Cycloheximide cs | Pf growth 48h | HCV inh
CCN(CC)CCOC(=O)[C@@H](Cc1cccc2ccccc12)C[C@@H]1CCCO1 | . | -12%[12.8 µM] | . | . | 5%[12.8 µM] | .
O=C(Nc1ccc(Br)cc1)C1Cc2ccccc2O/C1=N\O (stereo not drawn) | -3% | ? | 111* | 55* | 12% | -24%
Cc1ccc(-c2cc(C(=O)N/N=C/c3ccco3)[nH]n2)cc1 | 87% | -8% | 33 | 19 | 12µM* | -1%
CCC1CSC(Nc2ccc(C(=O)/C=C/c3ccc(Oc4ccccc4)cc3)cc2)=N1 (stereo not drawn) | -14% | 6.6µM* | 30* | 47* | 10µM* | ?
CC(=O)Nc1cccc(-c2ccnc3c2CC(C(=O)NCc2ccc(N4CCN(C)CC4)cc2)O3)c1 (stereo not drawn) | -13% | . | . | . | . | .
COc1ccc(CNC(=O)C(=O)NCCC2CCCCN2S(=O)(=O)c2cccs2)cc1 (stereo not drawn) | -6% | ? | . | . | ? | ?
CNc1cc([N+](=O)[O-])ccc1N/C=C/C(=O)c1cccs1 | -17% | 15% | 107* | 33* | ? | ?
Cc1nc(N/N=C\c2ccc3c(c2)OCO3)sc1C | 74% | -1% | . | 29* | -62% | 13%
C[n+]1c(-c2ccccc2)cc2c(=Cc3ccccc3)c3ccccc3n21 | 16µM* | . | . | . | . | ?
COC(=O)c1cc(-c2ccc(OC)cc2)on1 | -5% | ? | 12 | -3 | 0% | -6%
O=[N+]([O-])c1ccc(Cl)c(S(=O)(=O)/N=C(/c2ccccc2)N2CCOCC2)c1 | -1% | 53% | -21 | 6 | 10% | 4%
Cc1ccc(N2CC(O)CSC2=Nc2ccccc2)cc1 (stereo not drawn) | 0% | . | . | . | . | .
Oc1ccccc1-c1cc(-c2ccccc2Cl)[nH]n1 | 32% | . | 101* | 25* | -30% | -23%
COc1cc(CN2CCNC(=O)C2CC(=O)N(C)CCC2CCOCC2)cc(OC)c1 (stereo not drawn) | 15% | -24% | -5 | 5 | -2% | 9%
Cc1nnc(SCc2ccc(F)cc2)s1 | 24% | . | 55* | 28* | 46% | 15%
C[C@H](CO)N1C[C@H](C)[C@@H](CN(C)C(=O)NC2CCCCC2)Oc2ccc(NC(=O)C3CC3)cc2C1=O | 6% | . | . | . | . | 1%
N=c1ccn(Cc2ccc(F)cc2)cc1 | 14% | ? | -12 | -1 | ? | 4µM*
Cc1cc(C)n(-c2ccc(C(=O)Nc3ccc(N4CCOCC4)cc3)cc2)n1 | -1% | 0% | 13 | 6 | . | 9%
CCCc1cc(-c2[nH]ncc2-c2ccc3c(c2)OCCCO3)c(O)cc1O | 14% | 13µM* | -17 | 10 | ? | 11µM*
CCOc1c(Cl)cc(CNCC(O)c2ccccc2)cc1OC (stereo not drawn) | -6% | 31% | -11 | 4 | 4.1µM* | -28%
O=C(/C=C/c1c(F)cccc1Cl)Nc1nc2ccccc2[nH]1 | 42% | 24% | 81* | 36* | 208% | 0%
O=C(CSc1nc(=O)n2ccccc2n1)NC1CCCCC1 | -8% | 47% | . | . | 21% | -9%
O=C(O)CSc1nnc(-c2ccncc2)n1Cc1ccccc1 | 9% | 12% | 38 | -7 | . | 11%
CN(C)c1ccc(NC(=O)CCN2C(=O)c3cccc([N+](=O)[O-])c3C2=O)cc1 | 4% | 12µM* | 23 | 16* | 50% | 15%
